Source: PubChem BioAssay AID1985 (Southern Research Specialized Biocontainment Screening …, 2009)
Screen size: about 2,300 compounds; about 1,000 (43%) were called active. The rule behind the calls is not given here. The set was probably picked from earlier hits. The list shows a part of the results. Entries with a potency or affinity are not part of this list.

Assay: modified counter assay using GFP fluorescence, PhoP regulon inhibitor project, dose response (AID 1985)
Settings: S. Typhi, 4 h; series mostly up to 150 µM
In the case of `Cc1ccc(C2CC(=O)NC(SCCC(C)C)=C2C#N)cc1` (stereo not given), the outcome is reported as “inactive”. For `COc1ccc2c(c1)c1nc(SCC(C)C)n(CCO)c(=O)c1n2C`, the outcome was “inactive”. In the case of `O=S(=O)(c1ccccc1)c1nc(-c2cccs2)oc1NCC1CCCO1` (stereo not given), the outcome is reported as “inactive”. In the case of `O=C(NCC1CCCO1)c1cc2ccccc2oc1=O` (stereo not given), the outcome is reported as “inactive”. For `O=C(O)c1ccc(CSc2nnnn2C2CCCCC2)cc1`, the outcome was “inactive”. With `Cc1cc(NC(=O)COC(=O)c2cccc(S(=O)(=O)N(C)C3CCCCC3)c2)no1` the outcome was “inactive”. In the case of `O=C(O)Cn1c(=O)c2c3c(sc2n(Cc2ccccc2F)c1=O)CCCC3`, the outcome is reported as “inactive”. In the case of `CC1(C)Oc2ccc3ccc(=O)oc3c2/C(=C/NCCN/C=C2\C(=O)C(C)(C)Oc3ccc4ccc(=O)oc4c32)C1=O`, the outcome is reported as “inactive”. In the case of `Cc1cccc(N(C(=O)CCC(=O)Nc2ccccn2)C(C(=O)NC(C)C)c2ccc(O)cc2)c1` (stereo not given), the outcome is reported as “inactive”. For `CCN1CCN(C(=O)Cc2coc3cc(C)cc(C)c23)CC1`, the outcome was “inactive”. In the case of `CCN1CCN(C(=O)/C=C/c2cccc(Cl)c2)CC1`, the outcome is reported as “inactive”. In the case of `O=C(O)c1cc2cc(F)ccc2[nH]1`, the outcome is reported as “inactive”. With `CN1CCN(C(=O)CSc2ccc(Cl)cc2)CC1` the outcome was “inactive”. For `CCN1CCN(C(=O)c2cc3ccc(OC)cc3[nH]2)CC1`, the outcome was “inactive”. For `COC(=O)C(O)(c1c(C)[nH]n(-c2ccccc2)c1=O)C(F)(F)F` (stereo not given), the outcome was “inactive”. For `COc1cccc(C(c2c(C)[nH]n(-c3ccccc3)c2=O)c2c(C)[nH]n(-c3ccccc3)c2=O)c1O`, the outcome was “inactive”. For `Cc1c(-n2c(SCC(=O)C(C)(C)C)nc3ccccc3c2=O)c(=O)n(-c2ccccc2)n1C`, the outcome was “inactive”. In the case of `CC(=O)NCCn1c(SCc2ccccc2C)nc2ccccc2c1=O`, the outcome is reported as “inactive”. In the case of `Cc1nc(SCC(=O)N2c3ccccc3Sc3ccccc32)n[nH]1`, the outcome is reported as “inactive”. With `CC1(C)Cc2c(sc(NC(=O)COc3ccc(Cl)cc3)c2C(N)=O)C(C)(C)N1` the outcome was “inactive”. For `CCC1Oc2ccc(C)cc2N(CC(=O)NCC2COc3ccccc3O2)C1=O` (stereo not given), the outcome was “inactive”. In the case of `COc1ccccc1NC(=O)CN1CCC(c2nc3ccc(C)cc3[nH]2)CC1`, the outcome is reported as “inactive”. For `COc1ccc(C)cc1NC(=O)C1CCN(S(=O)(=O)c2c(C)noc2C)CC1`, the outcome was “inactive”. With `COc1ccccc1-n1nc(C(=O)NCc2ccco2)c2ccccc2c1=O` the outcome was “inactive”. For `CC1CCN(CCCNC(=O)c2ccc3c(=O)n(Cc4ccc(Cl)cc4)c(=S)[nH]c3c2)CC1`, the outcome was “inactive”. For `O=C(O)CC12CC3CC(C1)CC(n1ncc(NCC4CCCO4)c(Cl)c1=O)(C3)C2` (stereo not given), the outcome was “inactive”. With `CCOC(=O)c1nc(C)n(-c2cc(Cl)ccc2Cl)n1` the outcome was “inactive”. For `Cc1ccc(CN2C3=NCCN3c3ccccc32)cc1`, the outcome was “inactive”. With `O=C(CN1C2=NCCN2c2ccccc21)c1ccco1` the outcome was “inactive”. For `COc1cccc2[nH]c3c(N4CCN(Cc5ccc6c(c5)OCO6)CC4)ncnc3c12`, the outcome was “inactive”. With `O=c1cc(-c2ccccc2)nc(N2CCN(Cc3ccccc3)CC2)[nH]1` the outcome was “inactive”. With `c1cc2c(cc1Oc1nc(N3CCOCC3)nc(N3CCOCC3)n1)OCO2` the outcome was “inactive”. With `Cc1ccc2nc3c(c(N)c2c1)CCN3C` the outcome was “inactive”. For `CC(C)N=C(N)N=C(N)Nc1ccc(Cl)cc1`, the outcome was “inactive”. In the case of `Cc1cc(NCCCn2ccnc2)n2ncc(-c3ccccc3)c2n1`, the outcome is reported as “inactive”. In the case of `C[C@@H](C(=O)NC1CCCC1)N1C(=O)N2CCc3c([nH]c4ccccc34)[C@@]2(C)C1=O`, the outcome is reported as “inactive”. With `O=S1(=O)CC=C(CSC(=S)NC2CCS(=O)(=O)C2)C1` (stereo not given) the outcome was “inactive”. In the case of `CCc1cc(CNC(=O)C2CCC(=O)N(Cc3cccc(F)c3)C2)on1` (stereo not given), the outcome is reported as “inactive”. For `CC(C)NC(=O)CN1CCN(Cc2nc(C(c3ccccc3)c3ccccc3)no2)CC1`, the outcome was “inactive”. With `Cc1cnc(NC(=O)CN2C(=O)C3CC=CCC3C2=O)s1` (stereo not given) the outcome was “inactive”. For `CCc1nnc(NS(=O)(=O)c2ccc(NC(=S)NC(=O)/C=C/c3ccc(C(C)C)cc3)cc2)s1`, the outcome was “inactive”. In the case of `Cc1cc(NS(=O)(=O)c2ccc(NC(=O)C(C)Oc3ccc4c(C)cc(=O)oc4c3)cc2)no1` (stereo not given), the outcome is reported as “inactive”. In the case of `COc1nccnc1NS(=O)(=O)c1ccc(NC(=S)NC(=O)c2cccnc2)cc1`, the outcome is reported as “inactive”. In the case of `Cc1cc(NS(=O)(=O)c2ccc(Nc3nc(-c4sc(NC(=O)c5ccccc5)nc4C)cs3)cc2)no1`, the outcome is reported as “inactive”. In the case of `CC(C)n1cnnc1SCC(=O)Nc1ccc(Br)cc1F`, the outcome is reported as “inactive”. With `COC(=O)c1ccc(C)c(NC(=O)CN2C(=O)c3ccccc3S2(=O)=O)c1` the outcome was “inactive”. For `CS(=O)(=O)c1cnc2c(-c3ccc(F)cc3)cnn2c1N`, the outcome was “inactive”. With `COc1ccc(NC(=O)N2CCc3ccccc32)cc1` the outcome was “inactive”. With `O=C(CCl)NC1CCCc2ccccc21` (stereo not given) the outcome was “inactive”. With `S=C(NCc1ccc(Cl)cc1)Nc1ccncc1` the outcome was “inactive”. For `CCOc1ccccc1NC(=O)Nc1ccncc1`, the outcome was “inactive”. In the case of `Cc1ccc(NC(=O)C(=O)NCc2ccncc2)cc1`, the outcome is reported as “inactive”. In the case of `CCCCOc1ccc(-c2nnn(CC(=O)Nc3ncc(CC(=O)OCC)s3)n2)cc1`, the outcome is reported as “inactive”. With `CCOc1ccc(N2C(=O)CN(O)C=C3N=c4ccccc4=C32)cc1` the outcome was “inactive”. In the case of `Cc1cccc(OCCSc2nnc(-c3ccoc3C)n2C)c1`, the outcome is reported as “inactive”. In the case of `O=C(NCCCN1CCOCC1)c1sc2cc(Cl)ccc2c1Cl`, the outcome is reported as “inactive”. With `Cc1cccc(OCc2nnc(SCC(=O)N3CCCC3)n2C)c1` the outcome was “inactive”. In the case of `C[N+]1(CC2COC3(CCCCC3)O2)CCCCC1` (stereo not given), the outcome is reported as “inactive”. In the case of `CCN(CC)S(=O)(=O)c1ccc2c(c1)c(C(=O)O)cn2C`, the outcome is reported as “inactive”. With `Cc1nnc(SCC(=O)N(C(C)C)C(C)C)[nH]c1=O` the outcome was “inactive”. In the case of `O=C1CCCN1c1ccc(CNS(=O)(=O)c2ccc(F)cc2)cc1`, the outcome is reported as “inactive”. For `CCCCOc1ccc(C2=NNC(=O)CC2)cc1`, the outcome was “inactive”. In the case of `O=C(O)c1cnn2c1NC(c1cccs1)CC2C(F)(F)F` (stereo not given), the outcome is reported as “inactive”. For `Cc1cc2ncn(/N=C/c3ccc([N+](=O)[O-])o3)c2cc1C`, the outcome was “inactive”. With `O=C(Nc1ccccc1)c1cccnc1N1CCOCC1` the outcome was “inactive”. In the case of `Cc1cccc(N2CCN(C(=O)C3CCN(c4nnc(-n5cccc5)s4)CC3)CC2C)c1` (stereo not given), the outcome is reported as “inactive”. In the case of `COCCNC(=S)N=Nc1c(O)[nH]c2ccc([N+](=O)[O-])cc12`, the outcome is reported as “inactive”. In the case of `c1ccc2c(c1)nc(N1CCOCC1)c1c3ccccc3[nH]c21`, the outcome is reported as “inactive”. For `CC(=O)N1CSCC1C(=O)N1CCN(c2ccc(N3CCOCC3)nn2)CC1` (stereo not given), the outcome was “inactive”. For `Cc1nc2ccc(NC(=O)C(F)(F)F)cc2o1`, the outcome was “inactive”.
